Growth data for 12 compounds are collected here from PubChem BioAssay (NCI).

Several values for one entry are separate records, joined by “and”; a condition that tells them apart may be missing. Equal entries are not always repeated. Compounds without any hit were thinned out: in the full panel of roughly 83,000, 20% have a hit.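 Each cell line was grown in a 96-well plate and treated with one concentration of compound for 48 hours. Values below 10 were considered active.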 Unmarked numbers belong to inactive results. Activity calls are given as the source filed them.

Common to all, as to test: NCI-60 one-dose screen, 48 h (100 = growth as untreated, 0 = no growth, -100 = all killed)
Experiment [1] concerns T-47D breast.
The subject of experiment [2] is BT-549 breast.
Experiment [3] relates to MDA-MB-435 melanoma.
Experiment [4] deals with SW-620 colon.
Experiment [5] deals with MCF7 breast.
For experiment [6], the system named is HCT-116 colon.
The subject of experiment [7] is HCC-2998 colon.
Experiment [8] deals with KM12 colon.

For the compound `CC(C)(C)OC(=O)CC1(O)CCCCC1`, the growth in experiment [1] (10 µM unless noted) was 99.8%; in experiment [2] (10 µM unless noted) it was 110%; in experiment [3] (10 µM unless noted), 102%; in experiment [4] (10 µM unless noted) it was 103%; in experiment [5] (10 µM unless noted), 101%; in experiment [6] (10 µM unless noted), 102%. For the same compound, the growth in experiment [7] (10 µM unless noted) was 106%; in experiment [8] (10 µM unless noted), 107%.

Turning to `O=[N+]([O-])c1ccc(N/N=C/C2CCCCCC2)c([N+](=O)[O-])c1`, the growth in experiment [1] (10 µM unless noted) was 84%; in experiment [2] (10 µM unless noted) it was 91%; in experiment [3] (10 µM unless noted) it was 87.6%; in experiment [4] (10 µM unless noted) it was 79%; in experiment [5] (10 µM unless noted), 94.8%; in experiment [6] (10 µM unless noted) it was 103%. In addition, the growth in experiment [7] (10 µM unless noted) was 106%; in experiment [8] (10 µM unless noted), 71.6%.

For `CCN(CC)C(CC(=O)c1ccccc1)C(=O)c1ccccc1` (configuration not stated), the growth in experiment [1] (10 µM unless noted) was 77.8%; in experiment [2] (10 µM unless noted), 102%; in experiment [3] (10 µM unless noted) it was 99.2%; in experiment [4] (10 µM unless noted), -7.93% (active); in experiment [5] (10 µM unless noted), 53.2%; in experiment [6] (10 µM unless noted), 92%. Moreover, the growth is 108% in experiment [7] (10 µM unless noted) and 109% in experiment [8] (10 µM unless noted).

On to `CC(C)=NOC(C)C(=O)O` (configuration not stated), for which the growth is 107% in experiment [1] (10 µM unless noted); 98% in experiment [2] (10 µM unless noted); 97.2% in experiment [3] (10 µM unless noted); 103% in experiment [4] (10 µM unless noted); 97% in experiment [5] (10 µM unless noted); 95.7% in experiment [6] (10 µM unless noted). Besides, the growth is 100% in experiment [7] (10 µM unless noted) and 114% in experiment [8] (10 µM unless noted).

Turning to `COC(=O)c1cc(C(=O)OC)cc([N+](=O)[O-])c1`, the growth in experiment [1] (10 µM unless noted) was 111%; in experiment [2] (10 µM unless noted) it was 91.6%; in experiment [3] (10 µM unless noted) it was 115%; in experiment [4] (10 µM unless noted) it was 102%; in experiment [5] (10 µM unless noted), 98%; in experiment [6] (10 µM unless noted), 95.3%. Also, the growth in experiment [7] (10 µM unless noted) is 99.2%; in experiment [8] (10 µM unless noted), 112%.

In the case of `O=C(OCc1ccccc1)c1ccccc1`, the growth in experiment [1] (10 µM unless noted) was 96% and 87.9%; in experiment [2] (10 µM unless noted), 109% and 102%; in experiment [3] (10 µM unless noted), 105% and 112%; in experiment [4] (10 µM unless noted), 110% and 105%; in experiment [5] (10 µM unless noted) it was 107% and 94.3%; in experiment [6] (10 µM unless noted) it was 108% and 93.7%. Also, the growth in experiment [7] (10 µM unless noted) was 102% and 93.9%; in experiment [8] (10 µM unless noted), 104% and 102%.

`Cc1ccc(NC(=S)N/C=C(\c2ccccc2)S(=O)Cc2ccccc2)c(C)c1` (configuration not stated): the growth in experiment [1] (10 µM unless noted) is 77.4%; in experiment [2] (10 µM unless noted) it was 99.3%; in experiment [3] (10 µM unless noted), 97.9%; in experiment [4] (10 µM unless noted), 98%; in experiment [5] (10 µM unless noted), 90.3%; in experiment [6] (10 µM unless noted), 100%. Besides, the growth in experiment [7] (10 µM unless noted) is 105%; in experiment [8] (10 µM unless noted), 102%.

Take `CCN(CC)C(=S)SCCO`: the growth is 101% in experiment [1] (10 µM unless noted); 144% in experiment [2] (10 µM unless noted); 111% in experiment [3] (10 µM unless noted); 106% in experiment [4] (10 µM unless noted); 104% in experiment [5] (10 µM unless noted); 107% in experiment [6] (10 µM unless noted). The growth in experiment [7] (10 µM unless noted) is 94.1%; in experiment [8] (10 µM unless noted), 105%.

Consider `CS(=O)(=O)c1nsc(N)n1`, for which the growth in experiment [1] (10 µM unless noted) is 95%; in experiment [2] (10 µM unless noted) it was 107%; in experiment [3] (10 µM unless noted) it was 107%; in experiment [4] (10 µM unless noted), 100%; in experiment [5] (10 µM unless noted), 99.8%; in experiment [6] (10 µM unless noted), 103%. Also, the values for the growth in experiment [7] (10 µM unless noted) and in experiment [8] (10 µM unless noted) were 98.4% and 105%, respectively.

For `S=c1nn[nH]n1C1CCCCC1`, the growth in experiment [1] (10 µM unless noted) is 124%; in experiment [2] (10 µM unless noted) it was 125%; in experiment [3] (10 µM unless noted) it was 102%; in experiment [4] (10 µM unless noted) it was 99.8%; in experiment [5] (10 µM unless noted), 101%; in experiment [6] (10 µM unless noted), 101%. Further, the growth in experiment [7] (10 µM unless noted) is 113%; in experiment [8] (10 µM unless noted) it was 110%.

Take `S=c1nc[nH]c2nc[nH]c12`: the growth in experiment [1] (10 µM unless noted) is 18.6%; in experiment [2] (10 µM), 62%; in experiment [2] (50 µM) it was 64.4%; in experiment [3] (10 µM), 15.3%; in experiment [3] (50 µM), 13.8%; in experiment [4] (10 µM), 34.6%. The growth in experiment [4] (50 µM) is 21.5%; in experiment [6] (10 µM) it was 19.2%; in experiment [6] (50 µM) it was 28.3%; in experiment [8] (10 µM), 35.4%; in experiment [8] (50 µM), 14.9%.

For the compound `CS/C(=C\c1ccc(C(=O)c2ccc(C)cc2)n1C)S(C)=O` (configuration not stated), the growth in experiment [1] (10 µM) was 79.7%; in experiment [1] (100 µM), 47.6%; in experiment [2] (10 µM), 102%; in experiment [2] (100 µM), 47.4%; in experiment [3] (10 µM), 50.1%; in experiment [3] (100 µM), 26.9%. The growth in experiment [4] (10 µM) is 101%; in experiment [4] (100 µM) it was 97.4%; in experiment [5] (10 µM), 89.6%; in experiment [5] (100 µM), 70.7%; in experiment [6] (10 µM), 97.1%; in experiment [6] (100 µM), 70.9%. The growth is 95.9% in experiment [7] (10 µM), 87.2% in experiment [7] (100 µM), 94.3% in experiment [8] (10 µM) and 72.8% in experiment [8] (100 µM).
